A word on the residual activity: it is the signal under treatment as a percentage of the control signal.

Assay [1] deals with T1, Muscle, skeletal receptor tyrosine-protein kinase (Homo sapiens) (UniProt O15146).
T1 sequence (whole entry): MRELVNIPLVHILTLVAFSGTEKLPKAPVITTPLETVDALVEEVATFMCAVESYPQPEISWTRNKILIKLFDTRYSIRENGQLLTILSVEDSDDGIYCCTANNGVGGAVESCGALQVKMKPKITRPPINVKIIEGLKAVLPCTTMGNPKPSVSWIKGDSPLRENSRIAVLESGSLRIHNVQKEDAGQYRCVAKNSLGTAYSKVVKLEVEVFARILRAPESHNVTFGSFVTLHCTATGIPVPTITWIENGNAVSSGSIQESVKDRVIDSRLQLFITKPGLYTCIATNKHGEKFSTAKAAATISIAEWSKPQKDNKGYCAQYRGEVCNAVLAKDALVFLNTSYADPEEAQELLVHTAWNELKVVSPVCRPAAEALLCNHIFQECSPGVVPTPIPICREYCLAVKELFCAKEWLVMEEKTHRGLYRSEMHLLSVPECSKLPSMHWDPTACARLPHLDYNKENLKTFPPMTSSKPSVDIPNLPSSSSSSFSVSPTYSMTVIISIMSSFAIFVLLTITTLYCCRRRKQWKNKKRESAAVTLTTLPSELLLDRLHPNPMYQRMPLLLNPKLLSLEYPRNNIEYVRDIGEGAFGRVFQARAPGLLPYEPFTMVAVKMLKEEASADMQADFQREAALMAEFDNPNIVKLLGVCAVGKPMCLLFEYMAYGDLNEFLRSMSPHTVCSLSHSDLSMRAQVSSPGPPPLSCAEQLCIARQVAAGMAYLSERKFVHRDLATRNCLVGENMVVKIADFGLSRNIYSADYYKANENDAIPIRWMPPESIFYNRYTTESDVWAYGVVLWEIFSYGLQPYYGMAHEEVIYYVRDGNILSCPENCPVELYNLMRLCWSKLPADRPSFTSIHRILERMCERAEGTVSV
The settings on record: at 1 µM.

Assay [2] deals with T1, Muscle, skeletal receptor tyrosine-protein kinase (Homo sapiens). The settings on record: at 10 µM.
The target in assay [3] is T2, Serine/threonine-protein kinase Nek11 (Homo sapiens) (UniProt Q8NG66).
T2 sequence (whole entry): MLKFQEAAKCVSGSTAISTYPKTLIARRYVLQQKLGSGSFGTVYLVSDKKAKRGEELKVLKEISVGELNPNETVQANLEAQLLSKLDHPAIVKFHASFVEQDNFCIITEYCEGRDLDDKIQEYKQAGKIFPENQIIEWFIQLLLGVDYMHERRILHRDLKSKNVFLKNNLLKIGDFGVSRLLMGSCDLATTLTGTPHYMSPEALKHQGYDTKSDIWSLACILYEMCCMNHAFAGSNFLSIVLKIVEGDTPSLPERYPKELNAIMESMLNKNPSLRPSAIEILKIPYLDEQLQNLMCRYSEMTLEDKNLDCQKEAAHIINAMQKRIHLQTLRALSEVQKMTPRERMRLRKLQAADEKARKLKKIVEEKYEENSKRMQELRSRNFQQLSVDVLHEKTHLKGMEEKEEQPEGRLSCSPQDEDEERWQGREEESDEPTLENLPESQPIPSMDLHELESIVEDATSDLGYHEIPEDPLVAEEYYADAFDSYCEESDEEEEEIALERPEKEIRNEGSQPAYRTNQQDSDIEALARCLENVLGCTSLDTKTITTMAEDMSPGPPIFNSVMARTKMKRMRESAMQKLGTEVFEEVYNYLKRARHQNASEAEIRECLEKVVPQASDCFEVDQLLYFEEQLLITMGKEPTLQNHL
As to conditions: at 1 µM.

Assay [4] concerns the target T2, Serine/threonine-protein kinase Nek11 (Homo sapiens). As to conditions: at 10 µM.
The target of assay [5] is T3, Serine/threonine-protein kinase Nek2 (Homo sapiens) (UniProt P51955).
T3 sequence (whole entry): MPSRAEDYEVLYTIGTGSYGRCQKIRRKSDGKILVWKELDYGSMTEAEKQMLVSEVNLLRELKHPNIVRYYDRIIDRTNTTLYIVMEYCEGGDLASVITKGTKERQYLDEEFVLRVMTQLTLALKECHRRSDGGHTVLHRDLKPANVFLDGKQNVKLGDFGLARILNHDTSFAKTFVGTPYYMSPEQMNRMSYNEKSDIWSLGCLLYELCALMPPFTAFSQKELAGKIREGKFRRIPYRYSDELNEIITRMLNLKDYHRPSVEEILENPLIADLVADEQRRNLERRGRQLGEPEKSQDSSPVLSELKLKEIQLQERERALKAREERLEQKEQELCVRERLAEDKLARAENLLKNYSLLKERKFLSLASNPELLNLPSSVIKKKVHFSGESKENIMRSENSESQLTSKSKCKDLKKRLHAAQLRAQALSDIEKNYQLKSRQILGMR
As to conditions: at 1 µM.

Assay [6] has as its target T3, Serine/threonine-protein kinase Nek2 (Homo sapiens). As to conditions: at 10 µM.
For assay [7], the target named is T4, Serine/threonine-protein kinase Nek3 (Homo sapiens) (UniProt P51956).
T4 sequence (whole entry): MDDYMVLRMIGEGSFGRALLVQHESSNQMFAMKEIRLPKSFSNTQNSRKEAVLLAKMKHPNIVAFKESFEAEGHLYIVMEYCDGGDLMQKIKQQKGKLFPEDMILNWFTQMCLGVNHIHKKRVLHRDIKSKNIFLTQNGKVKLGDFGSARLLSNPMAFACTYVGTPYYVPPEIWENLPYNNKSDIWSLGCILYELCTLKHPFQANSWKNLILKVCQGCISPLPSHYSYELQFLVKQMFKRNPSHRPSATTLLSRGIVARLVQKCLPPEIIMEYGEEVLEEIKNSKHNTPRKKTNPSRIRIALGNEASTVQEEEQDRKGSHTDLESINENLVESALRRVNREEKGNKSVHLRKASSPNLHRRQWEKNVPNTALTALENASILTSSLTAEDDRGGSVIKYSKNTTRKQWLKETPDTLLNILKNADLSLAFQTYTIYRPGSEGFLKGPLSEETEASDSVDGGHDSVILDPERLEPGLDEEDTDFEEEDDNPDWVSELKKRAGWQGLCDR
The settings on record: at 1 µM.

Assay [8] concerns the target T4, Serine/threonine-protein kinase Nek3 (Homo sapiens). As to conditions: at 10 µM.
Assay [9] concerns the target Serine/threonine-protein kinase tousled-like 2 (Homo sapiens) (UniProt Q86UE8). As to conditions: at 1 µM.
Assay [10] has the same target. As to conditions: at 10 µM.
Assay [11] addresses T5, Testis-specific serine/threonine-protein kinase 1 (Homo sapiens) (UniProt Q9BXA7).
T5 sequence (whole entry): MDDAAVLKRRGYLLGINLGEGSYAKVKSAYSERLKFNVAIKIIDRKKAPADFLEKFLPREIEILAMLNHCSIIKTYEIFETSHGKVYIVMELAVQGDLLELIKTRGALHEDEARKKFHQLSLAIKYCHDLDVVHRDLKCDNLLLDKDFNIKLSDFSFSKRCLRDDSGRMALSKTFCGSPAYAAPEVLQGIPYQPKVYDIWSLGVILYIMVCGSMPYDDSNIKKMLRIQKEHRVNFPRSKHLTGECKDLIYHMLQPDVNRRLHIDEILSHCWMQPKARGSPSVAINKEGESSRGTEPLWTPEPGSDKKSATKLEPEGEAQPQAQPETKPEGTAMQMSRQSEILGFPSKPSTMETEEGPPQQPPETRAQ
As to conditions: at 1 µM.

Assay [12] addresses T5, Testis-specific serine/threonine-protein kinase 1 (Homo sapiens). The settings on record: at 10 µM.
Assay [13] has as its target T6, Testis-specific serine/threonine-protein kinase 2 (Homo sapiens) (UniProt Q96PF2).
T6 sequence (whole entry): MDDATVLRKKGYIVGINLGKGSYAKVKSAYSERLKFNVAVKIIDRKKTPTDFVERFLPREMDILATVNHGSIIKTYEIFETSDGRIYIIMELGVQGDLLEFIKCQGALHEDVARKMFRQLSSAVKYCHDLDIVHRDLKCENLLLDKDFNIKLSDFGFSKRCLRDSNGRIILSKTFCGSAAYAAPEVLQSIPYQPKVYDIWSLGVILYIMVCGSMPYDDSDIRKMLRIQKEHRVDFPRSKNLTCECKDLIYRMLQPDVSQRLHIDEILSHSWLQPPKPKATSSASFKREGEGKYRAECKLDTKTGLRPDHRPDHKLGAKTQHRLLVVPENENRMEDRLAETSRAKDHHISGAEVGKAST
The settings on record: at 10 µM.

Assay [14] has as its target T7, Tyrosine-protein kinase Tec (Homo sapiens) (UniProt P42680).
T7 sequence (whole entry): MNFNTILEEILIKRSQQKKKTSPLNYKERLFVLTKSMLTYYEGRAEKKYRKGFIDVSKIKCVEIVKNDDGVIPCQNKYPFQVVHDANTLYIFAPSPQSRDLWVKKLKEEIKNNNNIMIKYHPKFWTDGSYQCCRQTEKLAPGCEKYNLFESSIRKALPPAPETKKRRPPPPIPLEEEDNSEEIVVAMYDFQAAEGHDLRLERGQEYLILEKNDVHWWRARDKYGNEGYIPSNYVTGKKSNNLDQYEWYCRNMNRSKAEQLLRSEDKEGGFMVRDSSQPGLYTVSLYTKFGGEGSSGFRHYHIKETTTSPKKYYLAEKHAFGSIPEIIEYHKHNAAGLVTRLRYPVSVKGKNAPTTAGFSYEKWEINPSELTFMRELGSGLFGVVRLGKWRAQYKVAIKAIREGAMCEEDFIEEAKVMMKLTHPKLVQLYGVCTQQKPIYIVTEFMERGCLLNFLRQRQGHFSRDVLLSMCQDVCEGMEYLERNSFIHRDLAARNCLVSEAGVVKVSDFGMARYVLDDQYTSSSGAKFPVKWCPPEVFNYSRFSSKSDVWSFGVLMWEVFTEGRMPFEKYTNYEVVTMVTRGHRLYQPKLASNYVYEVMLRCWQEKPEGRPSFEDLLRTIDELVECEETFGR
The settings on record: at 1 µM.

The target in assay [15] is T7, Tyrosine-protein kinase Tec (Homo sapiens). The settings on record: at 10 µM.
The target of assay [16] is Angiopoietin-1 receptor (Homo sapiens) (UniProt Q02763). As to conditions: at 1 µM.
Assay [17] shares this target. As to conditions: at 10 µM.
In assay [18] the target is High affinity nerve growth factor receptor (Homo sapiens) (UniProt P04629). The settings on record: at 1 µM.
For assay [19] the target is unchanged. The settings on record: at 10 µM.
Assay [20] has as its target BDNF/NT-3 growth factors receptor (Homo sapiens) (UniProt Q16620). The settings on record: at 1 µM.

Sequence of BDNF/NT-3 growth factors receptor (Homo sapiens) (Q16620 32-822 limits assumed): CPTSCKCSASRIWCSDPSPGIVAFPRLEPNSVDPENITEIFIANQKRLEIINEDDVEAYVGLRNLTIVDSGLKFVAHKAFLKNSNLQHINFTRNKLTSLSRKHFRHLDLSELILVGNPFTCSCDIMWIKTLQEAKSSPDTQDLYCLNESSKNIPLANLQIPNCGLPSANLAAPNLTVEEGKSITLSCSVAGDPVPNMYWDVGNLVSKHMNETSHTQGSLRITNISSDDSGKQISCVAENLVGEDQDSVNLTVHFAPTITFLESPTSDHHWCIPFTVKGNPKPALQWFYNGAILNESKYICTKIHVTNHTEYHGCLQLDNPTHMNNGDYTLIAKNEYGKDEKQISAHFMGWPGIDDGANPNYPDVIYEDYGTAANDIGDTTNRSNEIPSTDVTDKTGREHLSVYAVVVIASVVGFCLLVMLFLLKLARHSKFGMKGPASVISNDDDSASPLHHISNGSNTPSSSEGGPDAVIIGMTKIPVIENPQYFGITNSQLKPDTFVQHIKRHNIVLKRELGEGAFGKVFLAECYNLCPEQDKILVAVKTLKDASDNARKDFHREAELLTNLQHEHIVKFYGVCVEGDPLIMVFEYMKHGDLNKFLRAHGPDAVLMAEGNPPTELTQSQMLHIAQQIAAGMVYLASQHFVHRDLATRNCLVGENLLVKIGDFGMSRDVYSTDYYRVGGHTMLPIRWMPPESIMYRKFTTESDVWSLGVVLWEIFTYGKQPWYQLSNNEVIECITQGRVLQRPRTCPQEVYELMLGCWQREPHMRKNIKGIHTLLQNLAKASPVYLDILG
Sequence of High affinity nerve growth factor receptor (Homo sapiens) (P04629 33-796 limits assumed): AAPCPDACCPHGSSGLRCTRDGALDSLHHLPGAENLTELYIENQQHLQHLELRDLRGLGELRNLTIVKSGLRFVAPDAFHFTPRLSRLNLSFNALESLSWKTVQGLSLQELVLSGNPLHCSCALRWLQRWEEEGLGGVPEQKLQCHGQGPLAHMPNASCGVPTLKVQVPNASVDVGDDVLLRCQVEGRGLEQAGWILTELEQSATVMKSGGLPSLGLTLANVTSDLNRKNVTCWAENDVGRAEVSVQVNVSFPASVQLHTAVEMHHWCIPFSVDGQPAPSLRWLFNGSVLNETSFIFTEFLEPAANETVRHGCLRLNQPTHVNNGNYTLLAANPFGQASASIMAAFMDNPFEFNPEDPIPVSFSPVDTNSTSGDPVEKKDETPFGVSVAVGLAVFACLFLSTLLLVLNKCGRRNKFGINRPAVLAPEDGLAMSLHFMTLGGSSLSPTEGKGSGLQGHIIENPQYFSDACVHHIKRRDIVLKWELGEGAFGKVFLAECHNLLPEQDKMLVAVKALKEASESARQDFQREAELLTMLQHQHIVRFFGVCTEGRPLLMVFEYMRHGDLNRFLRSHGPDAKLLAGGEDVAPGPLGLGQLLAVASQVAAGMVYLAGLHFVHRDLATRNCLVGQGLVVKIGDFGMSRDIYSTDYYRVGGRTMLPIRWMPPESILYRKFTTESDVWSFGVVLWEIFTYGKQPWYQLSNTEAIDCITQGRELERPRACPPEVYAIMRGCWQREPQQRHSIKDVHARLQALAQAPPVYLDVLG
Sequence of Angiopoietin-1 receptor (Homo sapiens) (Q02763 whole entry): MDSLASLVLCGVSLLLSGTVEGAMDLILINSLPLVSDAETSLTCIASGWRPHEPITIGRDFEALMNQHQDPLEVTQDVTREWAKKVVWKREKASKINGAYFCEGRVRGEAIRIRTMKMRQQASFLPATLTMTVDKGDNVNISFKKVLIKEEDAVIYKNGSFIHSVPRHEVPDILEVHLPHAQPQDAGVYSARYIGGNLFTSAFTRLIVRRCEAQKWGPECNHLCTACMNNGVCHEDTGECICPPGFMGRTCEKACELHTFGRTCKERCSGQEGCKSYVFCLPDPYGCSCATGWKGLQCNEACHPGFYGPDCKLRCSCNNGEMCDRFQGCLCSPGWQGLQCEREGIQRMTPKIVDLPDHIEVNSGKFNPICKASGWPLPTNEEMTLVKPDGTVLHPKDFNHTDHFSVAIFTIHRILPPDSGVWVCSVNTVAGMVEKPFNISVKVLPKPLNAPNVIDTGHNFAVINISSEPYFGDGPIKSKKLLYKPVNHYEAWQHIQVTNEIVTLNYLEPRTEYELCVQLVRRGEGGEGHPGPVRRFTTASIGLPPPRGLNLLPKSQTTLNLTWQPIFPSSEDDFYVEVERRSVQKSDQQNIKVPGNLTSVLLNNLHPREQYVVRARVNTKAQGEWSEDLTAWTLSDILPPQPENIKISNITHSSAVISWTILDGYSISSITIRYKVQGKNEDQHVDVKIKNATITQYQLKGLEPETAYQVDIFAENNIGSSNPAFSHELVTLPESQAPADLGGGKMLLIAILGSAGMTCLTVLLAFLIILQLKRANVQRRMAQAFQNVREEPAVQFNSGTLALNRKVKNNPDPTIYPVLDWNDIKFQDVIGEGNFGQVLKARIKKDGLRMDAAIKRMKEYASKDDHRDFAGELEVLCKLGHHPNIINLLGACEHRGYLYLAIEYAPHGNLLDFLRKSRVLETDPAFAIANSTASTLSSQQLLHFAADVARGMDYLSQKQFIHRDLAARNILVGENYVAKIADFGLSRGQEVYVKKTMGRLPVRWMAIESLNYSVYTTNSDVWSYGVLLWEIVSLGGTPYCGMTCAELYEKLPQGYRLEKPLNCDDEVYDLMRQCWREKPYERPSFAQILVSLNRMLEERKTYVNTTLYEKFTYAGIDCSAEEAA
Sequence of Serine/threonine-protein kinase tousled-like 2 (Homo sapiens) (Q86UE8 whole entry, looked up): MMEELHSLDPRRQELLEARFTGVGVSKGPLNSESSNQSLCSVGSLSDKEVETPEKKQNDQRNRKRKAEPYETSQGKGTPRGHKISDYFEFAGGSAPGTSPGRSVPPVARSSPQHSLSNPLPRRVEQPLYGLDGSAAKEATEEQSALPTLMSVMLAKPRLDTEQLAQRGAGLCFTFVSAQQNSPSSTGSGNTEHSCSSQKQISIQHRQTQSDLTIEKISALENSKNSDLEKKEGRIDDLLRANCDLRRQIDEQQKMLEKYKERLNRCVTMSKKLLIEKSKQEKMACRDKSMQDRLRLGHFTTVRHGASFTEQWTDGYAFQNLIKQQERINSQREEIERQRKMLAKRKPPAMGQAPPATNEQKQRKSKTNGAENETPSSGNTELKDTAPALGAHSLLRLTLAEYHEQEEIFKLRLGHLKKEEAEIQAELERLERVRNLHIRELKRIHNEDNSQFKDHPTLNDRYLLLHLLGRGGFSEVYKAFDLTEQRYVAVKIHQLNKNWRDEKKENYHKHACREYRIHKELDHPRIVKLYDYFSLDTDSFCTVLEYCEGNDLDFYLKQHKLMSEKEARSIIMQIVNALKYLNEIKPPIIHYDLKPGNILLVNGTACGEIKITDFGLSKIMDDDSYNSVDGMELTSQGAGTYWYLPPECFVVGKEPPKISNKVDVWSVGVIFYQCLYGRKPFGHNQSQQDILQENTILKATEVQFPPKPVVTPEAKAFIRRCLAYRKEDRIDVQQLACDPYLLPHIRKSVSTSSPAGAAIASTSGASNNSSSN

Regarding `O=c1c2ccccc2[nH]c(=S)n1CCN1CCC(=C(c2ccc(F)cc2)c2ccc(F)cc2)CC1`, the residual activity turned out to be 116% in [1]; 91% in assay [2]; 106% in [3]; 98% in assay [4]; 86% in [5]; 106% in assay [6]. Besides, the residual activity came to 104% in assay [7]; 42% in assay [8]; 104% in assay [9]; 94% in assay [10]; 101% in assay [11]; 86% in [12]. In addition, the residual activity in [13] came to 70%; in assay [14] it was 94%; in assay [15] it was 44%; in assay [16] it was 87%; in [17] it was 59%; in assay [18], 82%. Further, the results for the residual activity in assay [19] and in assay [20] were 87% and 44%, respectively.
`O=C1c2ccccc2-[n+]2ccc3c([nH]c4ccccc43)c21`: the residual activity was found to be 85% in assay [1]; 88% in assay [2]; 48% in assay [3]; 44% in assay [4]; 90% in assay [5]; 87% in assay [6]. The residual activity turned out to be 88% in assay [7]; 90% in [8]; 80% in assay [9]; 83% in assay [10]; 90% in assay [11]; 89% in [12]. The residual activity in assay [13] came out at 86%; in assay [14], 77%; in assay [15], 74%; in assay [16] it was 90%; in assay [17] it was 78%; in assay [18], 83%. For the same compound, the figures for the residual activity in [19] and in assay [20] were 47% and 89%, respectively.
As to `O=C1NC(=O)/C(=C\c2ccc3nccnc3c2)S1`, the residual activity amounted to 90% in assay [1]; 75% in assay [2]; 43% in assay [3]; 35% in [4]; 88% in assay [5]; 86% in [6]. Besides, the residual activity turned out to be 109% in [7]; 81% in assay [8]; 103% in [9]; 91% in assay [10]; 92% in assay [11]; 58% in assay [12]. Moreover, the residual activity in [13] turned out to be 86%; in assay [14], 98%; in assay [15], 79%; in assay [16] it was 75%; in assay [17], 83%; in [18] it was 127%. Moreover, the residual activity stood at 96% in assay [19] and 126% in assay [20].

These data come from ChEMBL document CHEMBL2218924, “A broad activity screen in support of a chemogenomic map for kinase signalling research and drug discovery” (Biochem J, 2013).
